Measured values taken from ChEMBL document CHEMBL1157539, “Thousands of chemical starting points for antimalarial lead identification” (Nature, 2010).
Values joined by “and” are separate entries in the source; they are usually repeats but may differ in a detail not shown here. Equal entries are not always repeated. Over roughly 13,000 compounds, “IFI” has its median near 4; the highest 2% begin near 17. The full list was thinned out, with the highest values kept by preference.

Assay: GSK_TCMDC: Inhibition Frequency Index (IFI). The number of non-kinase HTS assays where a compound showed > 50 % inhibition, expressed as a percentage of the number of such assays in which the compound was tested
Assay type: functional
For `Cc1cc(N[C@@H](Cc2ccccc2)C(=O)NCCCOC(C)C)nc(NCCc2ccc(F)cc2)n1`, the IFI was 2.44%.
In the case of `Cc1cc(=O)c(-c2ccc(Oc3cccc(C(F)(F)F)c3)cc2)c(C)[nH]1`, the IFI is reported as 2.56% and 2.24%.
`Nc1c2c(nc3cc(NC(=O)c4ccc([N+](=O)[O-])cc4)ccc13)CCCC2` gave an IFI of 0%.
`O=C(Nc1ccc([N+](=O)[O-])cc1Cl)c1cc(Br)cc(Cc2ccccc2)c1O` showed an IFI of 16.2%.
With `COc1cc(Cc2cnc(N)nc2N)cc(CC(C)O)c1O` (stereo not drawn) the IFI was 0%.
Compound `CN1CCC(C(=O)Nc2cccc(-c3cccc(-c4nc5cc(F)ccc5[nH]4)c3)c2)CC1` has an IFI of 4.24%.
In the case of `Cc1[nH]c(C)c(-c2ccc(-c3ccc(Cl)cc3)nc2)c(=O)c1Cl`, the IFI is reported as 0.92%.
`CC(C)N1CCC(N(Cc2ccc(-c3ccc(Cl)cc3)cc2)C(=O)Cn2c(CCc3cccc(F)c3F)nc(=O)c3ccccc32)CC1` gave an IFI of 7.8%.
Compound `CS(=O)(=O)CCNCc1nc(-c2ccc3c(Nc4ccc(Cl)cc4F)ccnc3c2)cs1` has an IFI of 7.69%.
In the case of `CCCCCCNC(=N)c1ccc(OCCCCCOc2ccc(C(=N)NCCCCCC)cc2)cc1`, the IFI is reported as 12.3%.
With `Cc1ccc(CNC(=O)[C@H](Cc2ccccc2)Nc2ccnc(NCC3CCCCC3)n2)cc1` the IFI was 11.1%.
Compound `Cc1cccc(CNc2nc(C)cc(N[C@@H](CC(C)C)C(=O)NCc3cccc(F)c3)n2)c1` has an IFI of 9.52%.
`C[C@H](Cc1ccc(OCCCCCCOc2ccc(C[C@@H](C)NC[C@H](O)c3cccc(Cl)c3)cc2)cc1)NC[C@H](O)c1cccc(Cl)c1` gave an IFI of 16.9%.
`Cc1cccc2nc(-c3ccc(-c4ccc(CNCc5ccccc5)cc4)s3)[nH]c12` gave an IFI of 9.62%.
Work on `COc1ccc(-c2cccc(NC(=O)c3cccc(Cl)c3)c2)cc1CN1CCNCC1` yielded an IFI of 6.93%.
In the case of `NS(=O)(=O)c1cccc(-c2ccc3ncc(N4CCOCC4)nc3c2)c1`, the IFI is reported as 3.7%.
`N#Cc1ccc(N2CCN(Cc3ccc(-c4ccc(-c5nc6cc(C(F)(F)F)ccc6[nH]5)cc4)cc3)CC2)nc1` gave an IFI of 3.96%.
For `CC(C)c1cn2c3c(cc(C(=O)N[C@@H](Cc4ccccc4)[C@H](O)CNC4CCCCC4)cc13)N(C)S(=O)(=O)CC2`, the IFI was 2.94%.
`Cc1ccc(CNC(=O)[C@H](CCCN)Nc2cc(C)nc(NCC3CCCCC3)n2)cc1` gave an IFI of 4.88%.
Compound `COc1c(CCNCCCCNCCc2cc(Cl)c3ccccc3c2OC)cc(Cl)c2ccccc12` has an IFI of 19%.
With `Clc1ccc(Cl)c2[nH]c(CNCCCNc3nc4ccccc4[nH]3)cc12` the IFI was 4.38%.
For `CCN(CC)/C(=N/C(=N)NCc1ccc(Cl)cc1)NCCCCCCN/C(=N\C(=N)NCc1ccc(Cl)cc1)N(CC)CC`, the IFI was 15.1%.
With `COc1cccc(-c2ccc(NC(=O)C3CCCN(Cc4cccc(OC)c4O)C3)cc2)c1` (stereo not drawn) the IFI was 4.35%.
`CN1CCN(S(=O)(=O)c2cccc(Nc3nccc(N(C)c4ccc5c(c4)nc(NC(=O)c4cccs4)n5C)n3)c2)CC1` showed an IFI of 2.26%.
In the case of `COc1ccc2c(N/N=C/c3ccccc3[N+](=O)[O-])ccnc2c1`, the IFI is reported as 3.62%.
In the case of `C[C@H](Cc1ccc(OCCCCCCCOc2ccc(C[C@@H](C)NC[C@H](O)c3cccc(Cl)c3)cc2)cc1)NC[C@H](O)c1cccc(Cl)c1`, the IFI is reported as 22.1%.
For `CN(C)Cc1ccc(-c2cccc(Nc3nccc(NCC(O)c4ccccc4)n3)c2)cc1` (stereo not drawn), the IFI was 11.2%.
With `CC[C@H](C)CNC(=O)c1cccc(-c2ccc(CN3CCC(N4CCCC4)CC3)cc2)n1` the IFI was 9.09%.
With `Oc1ccc(CCNc2nc(NCCCOc3ccccc3-c3ccc(C(F)(F)F)cc3)nc(N3CCNCC3)n2)cc1` the IFI was 17.2%.
`Cc1cccc2nc(-c3ccc(-c4ccc(NC(=O)Nc5ccc(Cl)cc5)cc4)s3)[nH]c12` showed an IFI of 5.94%.
With `O=S(=O)(c1ccccc1)n1ccc2cc(Nc3ncnc4cc(C#C[C@H]5CCCN5)sc34)ccc21` the IFI was 8.57%.
In the case of `COc1ccc(CCNCCCCCCNCCc2ccc(Cl)c3ccccc23)cc1OC`, the IFI is reported as 9.42%.
In the case of `Cc1cc(N[C@@H](CC(C)C)C(=O)NCc2cccc(F)c2)nc(NCCc2ccccc2)n1`, the IFI is reported as 17.1%.
For `CS(=O)(=O)CCNCc1nc(-c2ccc3c(=O)[nH]cnc3c2)cs1`, the IFI was 22.6%.
Compound `Cc1cccc2nc(-c3cccc(-c4ccc(NC(=O)C(C)CN(C)C)cc4)c3)[nH]c12` (stereo not drawn) has an IFI of 5.45%.
Compound `Cc1cc(NCCC(=O)Nc2ccccc2)nc(NCCOc2ccccc2)n1` has an IFI of 4.88%.
In the case of `C[C@H](Cc1ccc(OCCCOc2ccc(C[C@@H](C)NC[C@H](O)c3cccc(Cl)c3)cc2)cc1)NC[C@H](O)c1cccc(Cl)c1`, the IFI is reported as 13.1%.
With `COc1cccc2c(NN=Cc3cccc(F)c3)ccnc12` the IFI was 2.99%.
For `CCOc1cc(CNCCCCCCNCc2cc(OCC)c(OCC)c3ccccc23)c2ccccc2c1OCC`, the IFI was 18.8%.
Compound `CCN(CC)CCCC(C)N/C(=N\c1ccccc1Br)Nc1ccc(C#N)cc1O` (stereo not drawn) has an IFI of 0%.
With `COc1ccc2c(NN=Cc3ccc(N(C)C)cc3)ccnc2c1` the IFI was 5.8%.
Compound `COc1cc(CNCCCCCCNCc2cc(OC)cc3ccccc23)c2ccccc2c1` has an IFI of 10.1%.
Work on `O=C1CCCN1CCCNCc1ccc(-c2ccc(-c3nc4cc(C(F)(F)F)ccc4[nH]3)s2)cc1` yielded an IFI of 6.67%.
Work on `CCN(CC)CCN(Cc1ccc(-c2ccc(C(F)(F)F)cc2)cc1)C(=O)Cn1c(/C=C/c2ccco2)nc(=O)c2ccccc21` yielded an IFI of 5.52%.
For `CN1CCN(c2ccc3[nH]c(-c4ccc(Cc5cc(Cl)ccc5OCc5ccccc5)o4)nc3c2)CC1`, the IFI was 24.7%.
With `O=C(/C=C/c1ccc(Cl)c(Cl)c1)NCCCCCCN1CCN(C(=O)Nc2ccc(C(F)(F)F)cc2)CC1` the IFI was 7.03%.
In the case of `O=C(/C=C/c1ccc(Cl)c(Cl)c1)NCCCCCN1CCC(c2n[nH]c(-c3ccccc3)c2Br)CC1`, the IFI is reported as 12.9%.
Work on `CC1(C(=O)Nc2ccc([N+](=O)[O-])cc2O)CC2c3ccccc3C1c1ccccc12` (stereo not drawn) yielded an IFI of 17.4%.
`OC(CNc1ccnc(Nc2ccc(Cl)cc2)n1)c1cccc(C(F)(F)F)c1` (stereo not drawn) showed an IFI of 16.3%.
For `CC(CCCC(=O)Nc1ccc(CC(C)NCCc2cccc(Cl)c2)cc1)NCCc1cccc(Cl)c1` (stereo not drawn), the IFI was 11.9%.
Work on `CC(NCCc1cccc(Cl)c1)C(O)c1ccc(OCCCCCCOc2ccc(C(O)C(C)NCCc3cccc(Cl)c3)cc2)cc1` (stereo not drawn) yielded an IFI of 13%.
`NCC1CCCN1Cc1cccc(-c2ccc(-c3nc4ccccc4[nH]3)s2)c1` (stereo not drawn) gave an IFI of 0.97%.
Compound `Cc1ccc(CNC(=O)[C@H](CC(C)C)Nc2cc(C)nc(NCC3CCCCC3)n2)cc1` has an IFI of 19.1%.
`COc1c(CNCCCCCCNCc2cc(Cl)c3ccccc3c2OC)cc(Cl)c2ccccc12` gave an IFI of 19.4%.
Compound `CC1CN(c2nc(NCCc3ccc(O)cc3)nc(NCc3ccccc3-c3ccc(C(F)(F)F)cc3)n2)CC(C)N1` (stereo not drawn) has an IFI of 17.2%.
In the case of `CC(C)COc1ccc(Cl)cc1Cc1ccc(-c2nc3cc(CCN4CCCC4)ccc3[nH]2)o1`, the IFI is reported as 22.2%.
`CC(C)(C)c1ccc(C(=O)Nc2cccc(Nc3c(C(=O)NCc4cccc(C(F)(F)F)c4)cnc4c(O)cccc34)c2)cc1` showed an IFI of 3.68%.
`CCCCN(CCCC)/C(=N/c1cccc(Cl)c1Cl)Nc1ccc(C#N)cc1O` gave an IFI of 7.14%.
`O=C(Cc1cccc(O)c1)Nc1ccc(-c2cccc(-c3nc4cc(C(F)(F)F)ccc4[nH]3)c2)cc1` showed an IFI of 8.93%.
Work on `CC(CN(C)C)C(=O)Nc1cccc(-c2cccc(-c3nc4ccccc4[nH]3)c2)c1` (stereo not drawn) yielded an IFI of 5.41%.
`O=C(Nc1cccc(-c2cccc(-c3ccc(F)cc3)n2)c1)c1ccc([N+](=O)[O-])o1` gave an IFI of 19.1%.
With `COc1ccccc1-c1cccc(-c2cccc(NC(=O)c3ccc([N+](=O)[O-])o3)c2)n1` the IFI was 11.9%.
In the case of `COc1cccc(-c2cccc(-c3ccc(NC(=O)c4ccc([N+](=O)[O-])o4)cc3)n2)c1`, the IFI is reported as 9.52%.
`Cc1cccc2nc(-c3ccc(-c4ccc(CN5CCCC(N)C5)cc4)cc3)[nH]c12` (stereo not drawn) showed an IFI of 4.23%.
Compound `COc1ccccc1C1CCN(C2CCC(NC(=O)c3cc4ccccc4[nH]3)CC2)CC1` (stereo not drawn) has an IFI of 16.4%.
Work on `Cc1ccccc1C1CCN(C2CCC(NC(=O)/C=C/c3ccc4c(c3)OC(F)(F)O4)CC2)CC1` (stereo not drawn) yielded an IFI of 17.2%.
With `COc1ccccc1C1CCN(C2CCC(NC(=O)c3cc4cc(C(C)C)ccc4[nH]3)CC2)CC1` (stereo not drawn) the IFI was 18%.
`CCc1c(C(=O)NC2CCC(N3CCC(c4ccccc4C)CC3)CC2)[nH]c2ccc(Br)cc12` (stereo not drawn) gave an IFI of 15.8%.
Compound `COc1ccccc1C1CCN(C2CCC(NC(=O)/C=C/c3ccc4c(c3)OC(F)(F)O4)CC2)CC1` (stereo not drawn) has an IFI of 9.84%.
Compound `CCc1c(C(=O)NC2CCC(N3CCC(c4ccccc4OC)CC3)CC2)[nH]c2ccc(OC)cc12` (stereo not drawn) has an IFI of 6.45%.
`Cc1ccc(/C=C/C(=O)NC2CCC(N3CCC(c4ccccc4C)CC3)CC2)cc1C` (stereo not drawn) gave an IFI of 15%.
With `COc1ccccc1C1CCN(C2CCC(NC(=O)c3cc(-c4ccc(Cl)cc4)cs3)CC2)CC1` (stereo not drawn) the IFI was 16.4%.
Work on `Cc1ccccc1C1CCN(C2CCC(NC(=O)c3cc4cc(C(C)C)ccc4[nH]3)CC2)CC1` (stereo not drawn) yielded an IFI of 19.6%.
`COc1ccc(-c2csc(C(=O)NC3CCC(N4CCC(c5ccccc5C)CC4)CC3)c2)cc1` (stereo not drawn) showed an IFI of 14%.
Work on `Cc1ccc(/C=C/C(=O)NC2CCC(N3CCC(c4ccccc4C)CC3)CC2)cc1F` (stereo not drawn) yielded an IFI of 13.3%.
`Cc1ccccc1C1CCN(C2CCC(NC(=O)c3cc(-c4ccc(Cl)cc4)cs3)CC2)CC1` (stereo not drawn) showed an IFI of 22.4%.
For `CN1CCC(NCc2ccc(-c3cccc(-c4nc5ccccc5[nH]4)c3)cc2)CC1`, the IFI was 4.76%.
In the case of `Cc1[nH]c(C)c(-c2ccc(OCc3ccc(F)cc3)nc2)c(=O)c1Br`, the IFI is reported as 3.57%.
In the case of `Cc1c(Cl)cccc1N=C(S)NN=Cc1ccccn1`, the IFI is reported as 6.3%.
For `Cc1c(-c2cccc(C(C)(C)NCCCN3CCCCC3)c2)cnc(N)c1C`, the IFI was 0.74%.
`Cc1ccc(O)cc1C[C@@H]1C(=O)CC[C@@]2(C)[C@H]1CC[C@]2(C)O` showed an IFI of 0%.
`O=C(Nc1ccccc1)N(Cc1ccc(-c2cccc(CNC3CCCC3)c2)cc1)C1CCN(Cc2ccccc2)CC1` showed an IFI of 7.04%.
`Cc1cccc2nc(-c3ccc(-c4cccc(CNCCCNS(C)(=O)=O)c4)s3)[nH]c12` gave an IFI of 3.96%.
Compound `CNC(=O)c1cnc(Nc2ccc(OCC(O)CN(C)C)cc2)nc1Nc1cccc(OC)c1` (stereo not drawn) has an IFI of 2.22%.
`CCOc1ccc2[nH]c(C)cc(=NN=Cc3ccccc3)c2c1` showed an IFI of 1.53%.
`CCN(CC)CCCC(C)Nc1c(-c2ccc(OC)cc2)cnc2ccccc12` (stereo not drawn) showed an IFI of 0%.
With `CN(C)c1nc(NCc2ccccc2)nc(N/N=C/c2cc([N+](=O)[O-])ccc2O)n1` the IFI was 6.16%.
Work on `CNC(=O)C1Cc2c([nH]c3cc(Br)ccc23)C2(CCN(CCc3ccccc3)CC2)N1` (stereo not drawn) yielded an IFI of 7.86%.
